Test systems include MOLT-4 leukemia; RPMI-8226 leukemia; OVCAR-8 ovarian; OVCAR-5 ovarian; OVCAR-4 ovarian; SK-OV-3 ovarian; IGROV1 ovarian; OVCAR-3 ovarian; HS 578T breast; NCI/ADR-RES ovarian; T-47D breast; BT-549 breast; MDA-MB-435 melanoma; SW-620 colon; MCF7 breast; HCT-116 colon; HCC-2998 colon; KM12 colon.
Assay in all cases: NCI-60 one-dose screen, 48 h (100 = growth as untreated, 0 = no growth, -100 = all killed)
Common to all, as to conditions: 10 µM unless noted

The values that follow come from PubChem BioAssay (NCI).

Structures are written as SMILES. The panel holds about 83,000 compounds, 20% with a hit somewhere; the sample as a whole holds those more often.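 Single-concentration screen, 48 h exposure, 96-well plates. Endpoint: percent growth. Below 10 = active.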 Unmarked numbers belong to inactive results. Active and inactive are the calls of the source.

Turning to `COc1cc([C@@H]2c3cc4c(cc3[C@H](OC(C)=O)[C@H]3COC(=O)[C@@H]23)OCO4)cc(OC)c1OC`, the growth is 16.4% with MOLT-4 leukemia; 23.6% with RPMI-8226 leukemia; 6.28% (active) in the assay with OVCAR-8 ovarian; 26.4% with OVCAR-5 ovarian; 29.9% in the assay with OVCAR-4 ovarian; -10.2% (active) with SK-OV-3 ovarian. Further, the growth was 16.8% with IGROV1 ovarian; 13.2% in the assay with OVCAR-3 ovarian; 7.08% (active) with HS 578T breast; -43% (active) with NCI/ADR-RES ovarian; 99.2% in the assay with T-47D breast; 8.82% (active) in the assay with BT-549 breast. The growth in the assay with MDA-MB-435 melanoma was -24.4% (active); with SW-620 colon it was 26.8%; with MCF7 breast, 13.5%; in the assay on HCT-116 colon it was -14.2% (active); in the assay on HCC-2998 colon it was -21% (active); with KM12 colon it was -37.1% (active).

For `CC(C)(NC(=O)O[C@@H]1CN2CCC1CC2)c1csc(-c2ccc(F)cc2)n1`, the growth is 91.3% with MOLT-4 leukemia; 103% with RPMI-8226 leukemia; 102% in the assay on OVCAR-8 ovarian; 96.2% with OVCAR-5 ovarian; 97.4% with OVCAR-4 ovarian; 99.6% with SK-OV-3 ovarian. The growth is 101% with IGROV1 ovarian; 109% in the assay on OVCAR-3 ovarian; 98.2% in the assay on HS 578T breast; 96.8% in the assay on NCI/ADR-RES ovarian; 88.3% with T-47D breast; 101% in the assay with BT-549 breast. Besides, the growth is 99.1% with MDA-MB-435 melanoma; 99.2% in the assay with SW-620 colon; 90.3% in the assay with MCF7 breast; 95.5% with HCT-116 colon; 102% with HCC-2998 colon; 101% in the assay on KM12 colon.

With `COC(=O)[C@@H](C)C[C@H](Cc1ccccc1)NC(=O)c1csc([C@@H](C[C@H](C(C)C)N(C)C(=O)[C@@H](NC(=O)[C@H]2CCCCN2C)c2ccc(F)cc2)OC(C)=O)n1`, the growth in the assay with MOLT-4 leukemia is 8.23% (active); with RPMI-8226 leukemia it was 17.9%; with OVCAR-8 ovarian it was 26.8%; with OVCAR-5 ovarian, 20.7%; with OVCAR-4 ovarian, 48.4%; in the assay with SK-OV-3 ovarian, 21.2%. Also, the growth is 27% with IGROV1 ovarian; -17% (active) in the assay with OVCAR-3 ovarian; 1.1% (active) in the assay on HS 578T breast; 5.55% (active) in the assay with NCI/ADR-RES ovarian; 45.7% in the assay on T-47D breast; 0.368% (active) with BT-549 breast. Besides, the growth in the assay on MDA-MB-435 melanoma is -27.7% (active); with SW-620 colon it was 22.8%; with HCT-116 colon it was 3.28% (active); in the assay with HCC-2998 colon, 10.1%; in the assay with KM12 colon, -3.41% (active).

On to `O=C(O)c1ccc([S-])cc1.[Au+].c1ccc(CN2[CH-]N(Cc3ccccc3)C(c3ccccc3)=C2c2ccccc2)cc1`, for which the growth with MOLT-4 leukemia is -1.59% (active); in the assay with RPMI-8226 leukemia, -11% (active); in the assay with OVCAR-8 ovarian it was 1.87% (active); in the assay on OVCAR-5 ovarian it was -14.2% (active); in the assay with OVCAR-4 ovarian it was 38.1%; in the assay on SK-OV-3 ovarian it was -5% (active). The growth is -58.6% (active) in the assay on IGROV1 ovarian; -95.2% (active) in the assay with OVCAR-3 ovarian; 23.2% in the assay on HS 578T breast; 3.13% (active) in the assay on NCI/ADR-RES ovarian; -66.5% (active) with T-47D breast; -21.2% (active) in the assay on BT-549 breast. Also, the growth is -9.04% (active) with MDA-MB-435 melanoma; -50.2% (active) in the assay with SW-620 colon; -86.1% (active) with MCF7 breast; -84.7% (active) in the assay on HCT-116 colon; -72.7% (active) in the assay with HCC-2998 colon; -26.1% (active) in the assay on KM12 colon.

Take `CC(=O)O[C@H]1CC[C@]2(C)[C@H]3CC[C@]4(C)[C@@H](OC(C)=O)CC[C@H]4[C@@H]3[C@@H](C)[C@]2(O)C1`: the growth with MOLT-4 leukemia was 87.9%; with RPMI-8226 leukemia it was 100%; in the assay with OVCAR-8 ovarian it was 115%; in the assay on OVCAR-5 ovarian it was 108%; in the assay on OVCAR-4 ovarian, 110%; in the assay with SK-OV-3 ovarian, 117%. Besides, the growth in the assay with IGROV1 ovarian was 116%; in the assay with OVCAR-3 ovarian, 127%; in the assay with HS 578T breast, 110%; in the assay on NCI/ADR-RES ovarian, 98.9%; with T-47D breast, 106%; in the assay with BT-549 breast it was 113%. Besides, the growth in the assay on SW-620 colon is 104%; in the assay on MCF7 breast, 104%; with HCT-116 colon it was 98.1%; in the assay with HCC-2998 colon it was 108%; in the assay with KM12 colon, 109%.

On to `CC(=O)Oc1ccccc1C(=O)NCCC[Se]C#N`, for which the growth with MOLT-4 leukemia is 10.7%; with RPMI-8226 leukemia it was 91.1%; in the assay on OVCAR-8 ovarian it was -13.9% (active); with OVCAR-5 ovarian, 83.3%; with OVCAR-4 ovarian, 57.2%; in the assay with SK-OV-3 ovarian, 32.6%. The growth in the assay with IGROV1 ovarian is 10.8%; with OVCAR-3 ovarian, -5.3% (active); in the assay with HS 578T breast it was 17.1%; in the assay with NCI/ADR-RES ovarian, 14.4%; with T-47D breast, 83.3%; with BT-549 breast, -97% (active). The growth is 3.02% (active) with MDA-MB-435 melanoma; 72.9% in the assay on SW-620 colon; 14.5% in the assay with MCF7 breast; 0.0792% (active) with HCT-116 colon; 97.9% with HCC-2998 colon; 29.6% in the assay with KM12 colon.

As to `CC(C)=CC1C(C(=O)OCc2cccc(Oc3ccccc3)c2)C1(C)C` (stereo not drawn), the growth is 83.3% in the assay with MOLT-4 leukemia; 91.7% in the assay with RPMI-8226 leukemia; 100% in the assay on OVCAR-8 ovarian; 101% in the assay with OVCAR-5 ovarian; 97.3% in the assay on OVCAR-4 ovarian; 102% with SK-OV-3 ovarian. Further, the growth with IGROV1 ovarian was 93.1%; with OVCAR-3 ovarian, 102%; in the assay on HS 578T breast it was 101%; in the assay with NCI/ADR-RES ovarian, 95%; in the assay with T-47D breast it was 81.5%; in the assay with BT-549 breast, 100%. In addition, the growth in the assay on MDA-MB-435 melanoma is 91.9%; in the assay on SW-620 colon it was 94.8%; in the assay with HCT-116 colon, 84.8%; in the assay on HCC-2998 colon it was 94.5%; with KM12 colon it was 97.3%.

For the compound `CCCCCN(CCCCC)CC(O)c1cc(Cl)ccc1OC` (stereo not drawn), the growth is 34.9% in the assay with MOLT-4 leukemia; 0.775% (active) with RPMI-8226 leukemia; 63.1% in the assay with OVCAR-8 ovarian; 53.7% with OVCAR-5 ovarian; 42.9% with OVCAR-4 ovarian; 53.6% with SK-OV-3 ovarian. The growth was 2.26% (active) in the assay on IGROV1 ovarian; 28.6% in the assay with OVCAR-3 ovarian; 50.1% with HS 578T breast; 32.4% in the assay on NCI/ADR-RES ovarian; 35% in the assay with T-47D breast; 79.8% with BT-549 breast. Besides, the growth in the assay with MDA-MB-435 melanoma is 42.8%; with SW-620 colon, 25%; in the assay on MCF7 breast, 15.8%; with HCT-116 colon, 4.09% (active); with HCC-2998 colon, 17.2%; in the assay with KM12 colon it was 29.8%.

In the case of `C[C@]12CC[C@H]3[C@@H](CC4SC(N)=NC45C/C(=N/NC(N)=O)CC[C@]35C)[C@@H]1CCC2=O` (stereo partly drawn), the growth with MOLT-4 leukemia was 13.4%; in the assay on RPMI-8226 leukemia it was -6.28% (active); in the assay on OVCAR-8 ovarian it was -2.26% (active); in the assay on OVCAR-5 ovarian it was 72.9%; in the assay with OVCAR-4 ovarian, -19.1% (active); with SK-OV-3 ovarian, 101%. Also, the growth is 2.9% (active) with IGROV1 ovarian; -32.3% (active) with OVCAR-3 ovarian; 36.4% with HS 578T breast; -5.32% (active) in the assay with NCI/ADR-RES ovarian; -21% (active) with T-47D breast; 107% in the assay on BT-549 breast. The growth with MDA-MB-435 melanoma was -58.8% (active); with SW-620 colon it was -59.2% (active); with HCT-116 colon it was 6.35% (active); in the assay with HCC-2998 colon, 63.9%; with KM12 colon, 20.5%.
